From PubChem
A selection: hits, their analogues and other compounds. The true share with any hit is near 3.9%.
S2 tox – cell viability loss in ATXN counter-screen; 400,000 tested, 0.49% active; Potency, µM (highest dose often 56.7 µM), usual class: cytotoxic; AID 651635; S2 cells (HEK-293 line with an ATXN2-luciferase reporter) viability, CellTiter-Fluor protease fluorescence, 24 h; also: nearly all actives have a fitted effect of over 40% in size
HT1080NT lethal – kills 2HG-producing HT-1080-NT fibrosarcoma cells. HT-1080-NT fibrosarcoma viability, CellTiter-Glo ATP luminescence, 48 h. Potency, µM (series often up to 46.1 µM), inactives show at the highest dose activity, negative = less viability, hits mostly cytotoxic. 360,000 tested, 1.6% active. AID 686970;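 also: NT is the 2HG producing partner of a matched IDH1 knockdown line; 0% = DMSO-treated cells and -100% = media-only wells without cells; nearly all actives have a fitted effect of over 55% in size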
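Viability of the 2HG-overproducing fibrosarcoma line after 48 hours of compound exposure at 37 degrees C was determined by luminescence with CellTiter-Glo, and concentration-effect curves were then fitted and categorized.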
ATXN2 expr inh – inhibitors of ATXN2 expression | HEK-293 ATXN2-luciferase reporter, luminescence, 24 h | Potency, µM (doses to about 57 µM), for inactives: at the highest dose activity change, negative = inhibition, hits mostly inhibitors | 360,000 tested, 0.72% active | AID 1745845; also: % is scaled to controls: 0 for no effect and ±100 for the full control effect; nearly all actives have a fitted effect of over 55% in size
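qHTS (up to 57 uM final) was run with 24 h compound exposure of reporter cells at 37 °C. Each well was multiplexed: SteadyGlo luminescence measured ATXN2-luciferase expression after a fluorogenic Gly-Phe-AFC viability readout (25 uM final).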
HT1080 IDH1KD tx – HT-1080 IDH1 knockdown cell toxicity (counter line); 360,000 tested, 2% active; HT-1080 IDH1 knockdown viability, ATP luminescence, 48 h; Potency, µM (doses to about 46.1 µM), without a hit: top-dose activity, negative = toxicity, actives largely listed as cytotoxic; AID 686971;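 also: 0% = DMSO wells and -100% = cell-free medium wells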
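CellTiter-Glo luminescence after 48 h compound exposure at 37 degrees C of IDH1-knockdown HT-1080 cells in 5% FBS RPMI. %Activity scaled between DMSO wells and cell-free media wells, with curves fitted and assigned curve classes.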
TGFb SMAD3 inh – blocks TGF-b signaling. HepG2 CAGA-GFP TGF-b/SMAD3 reporter, GFP fluorescence, 18 h; TGF-beta stimulated, 500 pg/mL final. Potency, µM (highest dose often 46.1 µM), without a hit: at the top dose activity, negative = inhibition, most hits filed as inhibitors. 410,000 tested, 1.2% active; also: % is scaled to controls: 0 for no effect and ±100 for the full control effect; nearly all actives have a fitted effect of over 65% in size
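Cell-based qHTS in HEPG2 carrying a CAGA-GFP Smad reporter; compounds added before 500 pg/mL final TGF-beta, 18 h incubation at 37 degrees C, GFP fluorescence quantified per cell by imaging cytometry.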
HepG2 viability – kills HepG2 cells in TGF-b inhibitor counter-screen; 410,000 tested, 0.76% active; HepG2 CAGA-GFP viability, ATP luminescence, 18 h; AID 588856; Potency, µM (series often up to 46.1 µM), for inactives: at the highest dose activity change, negative = cytotoxicity, actives largely listed as cytotoxic
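HepG2 CAGA-GFP cells (1000/well, DMEM with 1% FBS) received compound, then TGF-beta at 500 pg/mL final, and were incubated 18 hours at 37 degrees C. Viability was read by CellTiter-Glo luminescence. Media-only wells were set as complete cell-killing and DMSO as no toxicity.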
* = called active by the depositor; i = inactive; ? = inconclusive; . = no result given. Calls follow the shape of the dose curve; as a rule, active = well fitted curve in the direction sought with a large enough effect; inconclusive = small, poorly fitted or top-dose-only effect, or another doubt; inactive = no such curve, though single readings can be large; an effect the other way counts as inactive or inconclusive. Potency is read from the fitted curve at half-maximal effect.

SMILES	S2 tox	HT1080NT lethal	ATXN2 expr inh	HT1080 IDH1KD tx	TGFb SMAD3 inh	HepG2 viability
COCCn1c(CCC(=O)Nc2ccc(C)c(Cl)c2)nc2cccnc21	i	.	2%	.	6%	-3%
O=C(Oc1cccc2ccccc12)c1ccccc1	i	-1%	15%	5%	1%	-5%
S=C(SSC(=S)N1CCOCC1)N1CCOCC1	?	1.2µM*	?	0.73µM*	0.56µM*	0.71µM*
CCCCN(CCCNC(=O)c1cc(Nc2cccc(SC)c2)nc2ccccc12)Cc1ccccc1	.	.	.	.	16µM*	13µM*
NC(=O)c1cccc(-c2ccnc3c2CC(C(=O)NCCc2ccccc2)O3)c1 (stereo not given)	i	?	1%	7.3µM*	5%	-1%
CCOC(=O)CS(=O)(=O)c1nc(-c2ccc(F)cc2)cc(C(F)(F)F)n1	.	6.5µM*	?	13µM*	?	-96%
NC(=O)c1ccccc1NC(=O)NC1CCCCC1	i	4%	10%	1%	0%	-23%
CCOC(=O)/C(=C\c1ccc([N+](=O)[O-])o1)NC(=O)c1ccccc1	?	?	-21%	?	?	11µM*
Cc1c(Cl)cccc1-n1nc(C)c2c(C)cc(=O)n(CC(=O)N3CCCc4ccccc43)c21	?	.	?	.	-17%	-31%
CN(/N=C/c1ccc(O)cc1O)c1ncc(C(F)(F)F)cc1Cl	?	-12%	-28%	-25%	?	13µM*
COC(=O)c1cn(C(=O)c2ccccc2Cl)c2ccccc12	i	-21%	-37%	?	-6%	-13%
COC(=O)/C=C\C(C#N)(C#N)N=Cc1ccc(OC)cc1	?	?	?	5.8µM*	-5%	-7%
COc1cccc2nc3c(C(=O)NCCN(C)C)cccc3cc12	?	?	?	9.2µM*	?	-5%
COc1ccccc1NC(=O)Cc1csc(NC(=S)Nc2ccc(C)cc2)n1	i	6.3µM*	-10%	7.1µM*	?	-41%
CCCCNCc1cc(Br)c(OCc2cccs2)c(OC)c1	i	?	-27%	21µM*	?	-71%
COc1ccc(CCN2C(=O)c3ccccc3NC2c2cc(Cl)c(O)c(OC)c2)cc1 (stereo not given)	i	1.6µM*	3%	2.9µM*	7%	3%
COc1cc2c(cc1OC)C(COc1ccc(F)cc1)N(C(=O)c1ccc(S(=O)(=O)N3CCCC3)cc1)CC2 (stereo not given)	i	.	7%	.	9%	-12%
O=C(c1[nH]ncc1-c1ccccc1)C1CO1 (stereo not given)	i	?	1%	?	-14%	13µM*
CCCCC(CC)CNC(=O)CC(C)OC(=O)CCC(=O)O (stereo not given)	i	.	25%	.	.	.
CS(=O)(=O)N1CCc2cc(-c3csc(NC(=O)Cc4cccs4)n3)ccc21	?	10µM*	18µM*	?	?	-35%
CS(=O)(=O)c1ccc(C(=O)OCC(=O)NCc2cccs2)cc1[N+](=O)[O-]	?	?	?	-26%	11µM*	-106%
CCNC(=O)CC1SC(=Nc2ccc(Cl)cc2)N(CC)C1=O (stereo not given)	i	1%	.	-3%	?	13µM*
NC(c1csc(Nc2cc(Oc3ccccc3)ncn2)n1)c1ccccc1Cl (stereo not given)	?	?	?	?	?	-13%
O=C(NCCN1CCOCC1)c1cc(-c2ccc(F)cc2)nc2ccccc12	i	-7%	-3%	-6%	12%	-2%
NC[C@H]1O[C@H](O[C@H]2[C@@H](O)[C@@H](O[C@H]3O[C@H](CO)[C@@H](O)[C@H](N)[C@@H]3O)[C@H](N)C[C@@H]2N)[C@H](N)C[C@H]1O	.	.	-11%	.	.	.
